Test results from publication PMC5540273 (PLoS ONE, 2017).

Test system: PRKD3
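Note: kd values determined as follow-up on hits from a single-replicate KINOMEscan panel screen.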

Q: `FC(F)(F)c1ccccc1-c1cc(-c2c[nH]nc2-c2ccccn2)ccn1` [GW679396] was tested. Which Kd did it give?
A: > 10 µM

Q: `Cc1ccccc1-c1cc(-c2c[nH]nc2-c2ccccn2)ccn1` [GW680061] was tested. Which Kd did it give?
A: > 10 µM

Q: `COc1ccc(Nc2nccc(-c3ccc(NC(=O)c4cc5cc(F)ccc5[nH]4)cc3)n2)cc1` [GSK1229496] was tested. Which Kd did it give?
A: > 10 µM

Q: For `CS(=O)(=O)CCNCc1nc(-c2ccc3ncnc(Nc4ccc(OCc5ccccc5)c(Cl)c4)c3c2)cs1.Cl` [GW582764], which Kd is on record?
A: > 10 µM

Q: Which Kd does the source give for `COc1cccc(C2=C(Nc3cc(Cl)c(O)c(Cl)c3)C(=O)NC2=O)c1` [SB-390767] here?
A: > 10 µM

Q: Which Kd does the source give for `COc1ccc(Nc2nccc(N3CCC(NC(=O)c4cc5ccccc5s4)C3)n2)cc1` (stereo not shown) [GSK1379738] here?
A: > 10 µM

Q: `COC(=O)C(Cc1ccccc1)NC(=O)NC1CCN(c2ccnc(Nc3ccc(F)cc3)n2)C1` (stereo not shown) [GSK1379714] was tested. Which Kd did it give?
A: > 10 µM
